Among the test systems are DU-145 prostate; K-562 leukemia; MALME-3M melanoma; MDA-MB-231 breast; RXF 393 renal; SF-268 CNS; SF-295 CNS; SF-539 CNS; UACC-257 melanoma; M14 melanoma; HCT-15 colon; HT29 colon; SNB-75 CNS; SNB-19 CNS; U251 CNS; PC-3 prostate; SK-MEL-5 melanoma; UACC-62 melanoma; LOX IMVI melanoma; SK-MEL-28 melanoma.
What all share (test): NCI-60 one-dose screen, 48 h (100 = growth as untreated, 0 = no growth, -100 = all killed)
Conditions in all cases: 10 µM unless noted

Growth data for 8 compounds are collected here from PubChem BioAssay (NCI).

Compounds without any hit were thinned out: in the full panel of roughly 83,000, 20% have a hit.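 Percent growth is the endpoint: 0 to 100 indicates growth inhibition (40 means 60% inhibition), 0 means no net growth, and negative values indicate cell death.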 Unmarked numbers belong to inactive results. Calls of active or inactive are those of the source. How the source made its calls: active means growth percent below 10; inactive means the rest.

Consider `COc1cc(C2CC(c3ccccc3)=NN2C=O)ccc1Oc1ccnc2cc(Cl)ccc12` (stereo not given), for which the growth in the assay on DU-145 prostate was 77.9%; in the assay with K-562 leukemia it was 51.1%; in the assay on MALME-3M melanoma, 52.7%; in the assay on MDA-MB-231 breast, 74.6%; with RXF 393 renal it was 98.9%; in the assay with SF-268 CNS, 65.6%. Further, the growth in the assay with SF-295 CNS was 43.3%; in the assay on SF-539 CNS, 79.8%; with UACC-257 melanoma it was 31.6%; in the assay on M14 melanoma, 54.9%; in the assay on HCT-15 colon it was 59.3%; in the assay with HT29 colon, 75.9%. For the same compound, the growth in the assay on SNB-75 CNS is 69.9%; with SNB-19 CNS, 71.2%; in the assay with U251 CNS, 88.6%; with PC-3 prostate, 31.4%; with SK-MEL-5 melanoma, 1.25% (active); with UACC-62 melanoma it was 54.3%. The results for the growth in the assay with LOX IMVI melanoma and with SK-MEL-28 melanoma were 56.6% and 75.9%, respectively.
As to `O=C(Nc1ccccc1)c1cc2ccccc2s1`, the growth in the assay with DU-145 prostate is 103%; with K-562 leukemia, 87.1%; with MALME-3M melanoma, 108%; in the assay on MDA-MB-231 breast it was 78.2%; with RXF 393 renal, 110%; in the assay with SF-268 CNS it was 95.6%. The growth was 96.8% in the assay on SF-295 CNS; 110% in the assay with SF-539 CNS; 95.1% with UACC-257 melanoma; 75.5% in the assay with M14 melanoma; 63.9% with HCT-15 colon; 104% in the assay with HT29 colon. For the same compound, the growth was 92.9% in the assay on SNB-75 CNS; 99.7% in the assay on SNB-19 CNS; 89.4% in the assay with U251 CNS; 82% with PC-3 prostate; 56.7% in the assay with SK-MEL-5 melanoma; 67.1% in the assay with UACC-62 melanoma. In addition, the growth with LOX IMVI melanoma is 83.4%; in the assay with SK-MEL-28 melanoma it was 107%.
With `CC(C)CCSc1nc(-c2ccc(F)cc2)c(C#N)c(N2CCCCC2)n1`, the growth with DU-145 prostate was 97%; with K-562 leukemia, 78.8%; in the assay on MALME-3M melanoma, 93.9%; in the assay on MDA-MB-231 breast, 88%; in the assay with RXF 393 renal, 94.3%; in the assay on SF-268 CNS, 97.3%. Also, the growth is 103% with SF-295 CNS; 107% with SF-539 CNS; 84.7% in the assay with UACC-257 melanoma; 99.2% with M14 melanoma; 97.7% with HCT-15 colon; 83.2% with HT29 colon. In addition, the growth in the assay with SNB-75 CNS is 94.2%; in the assay with SNB-19 CNS it was 102%; in the assay on U251 CNS, 93.6%; in the assay on PC-3 prostate, 89.2%; in the assay with SK-MEL-5 melanoma, 95.8%; in the assay on UACC-62 melanoma, 70.3%. For the same compound, the growth with LOX IMVI melanoma was 93%; in the assay on SK-MEL-28 melanoma it was 96.3%.
Turning to `CCOC(=O)c1cc(N)nc2ccccc12`, the growth in the assay on DU-145 prostate is 104%; with K-562 leukemia, 91.1%; with MALME-3M melanoma, 139%; with MDA-MB-231 breast, 107%; in the assay with RXF 393 renal it was 109%; in the assay with SF-268 CNS, 91.1%. Besides, the growth in the assay with SF-295 CNS is 100%; in the assay with SF-539 CNS it was 97.8%; in the assay with UACC-257 melanoma, 115%; in the assay with M14 melanoma, 108%; in the assay on HCT-15 colon, 107%; in the assay with HT29 colon it was 97.4%. For the same compound, the growth in the assay with SNB-75 CNS is 112%; in the assay on SNB-19 CNS it was 106%; with U251 CNS, 103%; in the assay on PC-3 prostate it was 104%; in the assay with SK-MEL-5 melanoma it was 106%; in the assay on UACC-62 melanoma it was 108%. Moreover, the figures for the growth in the assay with LOX IMVI melanoma and in the assay on SK-MEL-28 melanoma were 96.7% and 123%, respectively.
Regarding `N/N=C(\C(=N\N)c1ccccc1)c1ccccc1`, the growth with DU-145 prostate was 113%; in the assay on K-562 leukemia, 111%; with MALME-3M melanoma, 88%; with MDA-MB-231 breast, 111%; in the assay with RXF 393 renal it was 118%; in the assay on SF-268 CNS, 103%. For the same compound, the growth with SF-295 CNS is 105%; in the assay on SF-539 CNS, 103%; with UACC-257 melanoma, 107%; in the assay on M14 melanoma, 96.6%; in the assay with HCT-15 colon, 104%; in the assay with HT29 colon, 94.7%. For the same compound, the growth with SNB-75 CNS is 86.4%; with SNB-19 CNS, 96.6%; in the assay with U251 CNS, 104%; in the assay on PC-3 prostate it was 88.7%; in the assay with SK-MEL-5 melanoma, 101%; in the assay on UACC-62 melanoma, 90.2%. Besides, the growth with LOX IMVI melanoma is 97.3%; in the assay on SK-MEL-28 melanoma, 105%.
For the compound `COc1cc(/C=C2\CN(C(=O)OC(C)(C)C)C/C(=C\c3ccc(O)c(OC)c3)C2=O)ccc1O`, the growth in the assay with DU-145 prostate was 101%; with K-562 leukemia, 80.1%; in the assay on MALME-3M melanoma, 97.5%; in the assay with MDA-MB-231 breast, 86.1%; in the assay on RXF 393 renal it was 102%; in the assay on SF-268 CNS it was 89.5%. Further, the growth in the assay with SF-295 CNS was 101%; in the assay with SF-539 CNS it was 106%; in the assay on UACC-257 melanoma it was 73.6%; in the assay with M14 melanoma, 93.9%; with HCT-15 colon, 98.4%; in the assay with HT29 colon it was 96.5%. Besides, the growth in the assay on SNB-75 CNS is 94.8%; with SNB-19 CNS, 87.3%; in the assay on U251 CNS, 92.9%; in the assay on PC-3 prostate, 81.7%; with SK-MEL-5 melanoma, 93.4%; in the assay on UACC-62 melanoma, 82.4%. Moreover, the values for the growth in the assay with LOX IMVI melanoma and with SK-MEL-28 melanoma were 92.4% and 111%, respectively.
In the case of `Nc1cc(C(=O)O)cc(C(=O)O)c1`, the growth with DU-145 prostate is 145%; in the assay on K-562 leukemia it was 96.6%; in the assay on MALME-3M melanoma, 92.8%; in the assay on MDA-MB-231 breast, 102%; in the assay with RXF 393 renal, 128%; in the assay with SF-268 CNS, 115%. The growth is 113% in the assay on SF-295 CNS; 103% in the assay on SF-539 CNS; 110% in the assay on UACC-257 melanoma; 98.9% in the assay on M14 melanoma; 111% in the assay on HCT-15 colon; 97.2% with HT29 colon. The growth was 99.2% in the assay with SNB-75 CNS; 111% in the assay on SNB-19 CNS; 108% with U251 CNS; 96.8% in the assay with PC-3 prostate; 108% with SK-MEL-5 melanoma; 104% in the assay on UACC-62 melanoma. For the same compound, the growth with LOX IMVI melanoma and with SK-MEL-28 melanoma was 115% throughout.
As for `Clc1ccccc1CNc1c2ccccc2nc2ccccc12`, the growth in the assay with DU-145 prostate is 31.8%; in the assay with K-562 leukemia, 5.33% (active); in the assay on MALME-3M melanoma it was 19%; in the assay with MDA-MB-231 breast, 29%; in the assay with RXF 393 renal it was 15%; in the assay on SF-268 CNS it was 46.6%. The growth in the assay with SF-295 CNS was 21.7%; in the assay with SF-539 CNS it was 6.15% (active); with UACC-257 melanoma, 44.3%; in the assay on M14 melanoma, 18.1%; in the assay on HCT-15 colon, 13.6%; in the assay on HT29 colon it was 5.54% (active). The growth in the assay on SNB-75 CNS is 43.1%; in the assay with SNB-19 CNS, 25.8%; in the assay on U251 CNS, 23.2%; in the assay with PC-3 prostate, 17.1%; in the assay on SK-MEL-5 melanoma, 41.8%; in the assay with UACC-62 melanoma, 41%. Besides, the figures for the growth in the assay with LOX IMVI melanoma and in the assay with SK-MEL-28 melanoma were 4.83% (active) and 50.5%, respectively.
